Results taken from PubChem BioAssay (EPA / NIEHS).
Results filed as inconclusive are left out. The source made the active and inactive calls. How the source made its calls: active means hit-call score of the fitted dose curve at least 0.9, where 1 is the maximum; inconclusive means response in the unintended direction; inactive means score below 0.9.

Each molecule was assayed against Androgen Receptor/SRC-1 Co-activator, AR (gene 367) (UniProt P10275) (assay: OT_AR_ARSRC1_0480: Odyssey Thera (OT) 8-hour HEK293T Protein-Complementation Assay for Androgen Receptor/SRC-1 Co-activator (AID 2283354);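 further: hits raise the complementation signal above DMSO so AC50 marks enhancers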).
Chain of Androgen Receptor/SRC-1 Co-activator, AR (gene 367) (P10275 whole entry, looked up, the tested form may be a part): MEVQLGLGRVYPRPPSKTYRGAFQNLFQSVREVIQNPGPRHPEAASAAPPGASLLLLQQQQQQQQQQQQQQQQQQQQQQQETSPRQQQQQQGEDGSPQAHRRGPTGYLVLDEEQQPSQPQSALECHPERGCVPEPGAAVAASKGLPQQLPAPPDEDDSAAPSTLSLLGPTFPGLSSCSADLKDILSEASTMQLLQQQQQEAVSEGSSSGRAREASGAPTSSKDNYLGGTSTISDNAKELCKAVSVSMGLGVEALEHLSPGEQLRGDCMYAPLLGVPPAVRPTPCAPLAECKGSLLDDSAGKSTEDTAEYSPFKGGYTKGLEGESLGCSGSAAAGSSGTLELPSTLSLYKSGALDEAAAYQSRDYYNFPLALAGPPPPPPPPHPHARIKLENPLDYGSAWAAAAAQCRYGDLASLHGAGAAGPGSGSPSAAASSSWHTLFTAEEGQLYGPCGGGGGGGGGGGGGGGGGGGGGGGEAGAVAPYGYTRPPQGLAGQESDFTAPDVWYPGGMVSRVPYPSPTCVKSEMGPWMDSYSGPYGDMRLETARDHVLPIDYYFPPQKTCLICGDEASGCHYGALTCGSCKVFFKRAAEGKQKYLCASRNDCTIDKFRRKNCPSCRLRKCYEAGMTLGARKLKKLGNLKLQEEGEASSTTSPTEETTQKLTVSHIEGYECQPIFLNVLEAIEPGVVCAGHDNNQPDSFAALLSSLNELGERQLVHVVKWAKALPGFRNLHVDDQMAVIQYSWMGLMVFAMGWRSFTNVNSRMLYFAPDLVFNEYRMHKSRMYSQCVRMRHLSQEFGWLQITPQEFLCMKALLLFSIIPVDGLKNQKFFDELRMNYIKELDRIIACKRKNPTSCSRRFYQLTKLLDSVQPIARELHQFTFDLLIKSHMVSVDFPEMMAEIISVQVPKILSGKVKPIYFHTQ
Experimental: OT_AR_ARSRC1_0480 is a cell-based, single-readout assay that uses HEK293T, a human kidney cell line, with measurements taken at 8 hours after chemical dosing in a 384-well plate.OT_AR_ARSRC1_0480 is one of one assay component(s) measured or calculated from the OT_AR_ARSRC1_0480 assay. It is designed to make measurements of protein fragment complementation, a form of binding reporter, as detected with fluorescence intensity signals by Protein-fragment Complementation technology.Data from the assay component OT_AR_ARSRC1_0480 was analyzed into 1 assay endpoint. This assay endpoint, OT_AR_ARSRC1_0480, was analyzed in the positive analysis fitting direction relative to DMSO as the negative control and baseline of activity. Using a type of binding reporter, measures of receptor for gain-of-signal activity can be used to understand the binding at the pathway-level as they relate to the gene AR. Furthermore, this assay endpoint can be referred to as a primary readout, because the performed assay has only produced 1 assay endpoint. To generalize the intended target to other relatable targets, this assay endpoint is annotated to the nuclear receptor intended target family, where the subfamily is steroidal.
Protein-fragment complementation assay, or PCA, is a method for the identification and quantification of protein-protein interactions. In the PCA, the proteins of interest ("bait" and "prey") are each covalently linked to fragments of a third protein (e.g. DHFR, which acts as a "reporter"). Interaction between the bait and the prey proteins brings the fragments of the reporter protein in close proximity to allow them to form a functional reporter protein whose activity can be measured. The OT AR / SRC-1 assay assessed androgen receptor chemical interactions using a rapidly maturing, intensely fluorescent mutant of YFP known as Venus, rationally dissected into two separate fragments. […] Fusion constructs were transfected into HEK293T cells with a (Gly4Ser)2 linker between the AR/SRC-1 and YFP fragment genes to facilitate complementation when interacting proteins bring fragments into close proximity. The construct is stably expressed in HEK293T cells. […] Images were acquired on an Evotec Opera at 2 wavelengths (488 and 635nm), and the ratio of fluorescence in the nucleus relative to fluorescence in the cytoplasm (N/C Ratio) in the 488nm channel was calculated for a minimum of 400 cells per image. Both agonists and antagonists of the AR receptor induce nuclear translocation to varying degrees. […] The OT AR/SRC-1 assay was also run for 16 hours (see description for OT_AR_ARSRC1_0960).
In the case of `O=C1c2ccccc2C(=O)C1C(=O)C(c1ccccc1)c1ccc(Cl)cc1` (stereo not drawn), the AC50 is reported as 30 µM (active).
`CC(C)N(C(=O)CCl)c1ccccc1` was tested, and the outcome was “inactive”.
For `O=S1(=O)OC(c2cc(Br)c(O)c(Br)c2)(c2cc(Br)c(O)c(Br)c2)c2ccccc21`, the outcome was “inactive”.
`Cc1cc(Cl)ccc1OCCCC(=O)O` was tested, and the outcome was “inactive”.
`O=C(CCl)Nc1ccccc1` was tested, and the AC50 was 59.5 µM (active).
For `O=C(NC(=O)c1c(F)cccc1F)Nc1cc(Cl)c(OC(F)(F)C(F)C(F)(F)F)cc1Cl` (stereo not drawn), the outcome was “inactive”.
In the case of `O=C(N[C@H]1CN2CCC1CC2)c1ccc2c(c1)OCCO2`, the outcome is reported as “inactive”.
For `CC(=Cc1ccccc1)[N+](=O)[O-]`, the AC50 was 18 µM (active).
For `O=S1OC[C@@H]2[C@H](CO1)[C@]1(Cl)C(Cl)=C(Cl)[C@@]2(Cl)C1(Cl)Cl` (stereo partly drawn), the outcome was “inactive”.
`N#CCC#N` was tested, and the outcome was “inactive”.
In the case of `O=[N+]([O-])c1ccc(Cl)c([N+](=O)[O-])c1`, the AC50 is reported as 15 µM (active).
In the case of `O=C(O)COc1cc(Cl)c(Cl)cc1Cl`, the outcome is reported as “inactive”.
With `C=CC(Cl)CCl` (stereo not drawn) the outcome was “inactive”.
